Screens as filed in PubChem.
hcDAF-12 act: H. contortus DAF-12 nuclear receptor activators, primary screen, cell-based, luminescence, HEK293, lit1-tk-luc reporter. HEK293 hcDAF-12 lit1-tk-luc reporter; 0% DMSO, 100% Δ7-dafachronic acid. activation, % at 6.8 µM. 1.4% of 370,000 active. AID 652067, 2013;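 active = activation above the mean of all tested compounds plus 3 SD, cut at about 5.5% in these data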
ssDAF-12 act: S. stercoralis DAF-12 nuclear receptor activators, primary screen, cell-based, luminescence, HEK293, GRIP1 co-expression, lit1-tk-luc; Nuclear hormone receptor DAF-12 (Strongyloides stercoralis); activation, % at 6.8 µM; 1% of 370,000 active; AID 652126, 2013; HEK293 ssDAF-12/GRIP1 lit1-tk-luc reporter; % of 3 µM dafachronic acid response;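 active = activation above the mean over all tested compounds plus 3 SD, cut at about 0.9% in these data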
GAA850 FXN act: FXN promoter activators, primary screen, cell-based, luciferase luminescence, HEK293 lucGAA850. HEK293 lucGAA850 FXN promoter luciferase reporter, 24 h; percent of 10 µM SAHA response. activation, % at 6 µM. 0.56% of 360,000 active. AID 540364, 2011;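 active = activation above the average of all compounds screened plus 3 SD, cutoff fixed separately per campaign, cut at about 7.5% in these data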
DAX1 inh-1: DAX1 (NR0B1) inhibitors on StAR promoter, primary screen, cell-based, luminescence, SF-1 (NR5A1), full-length DAX-1 | inhibition, % at 6.8 µM | HEK293T StAR-luciferase reporter, SF-1/DAX-1 repression relief | AID 652010, 2013 | 1.1% of 370,000 active;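 active = inhibition above the mean over all tested compounds plus 3 SD, cut at about 3.6% in these data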;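 also: higher inhibition means more luminescence from relief of DAX-1 repression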
DAX1 inh-2: DAX1 (NR0B1) inhibitors, primary screen, cell-based, HEK293, Gal4-DAX1, luciferase luminescence; HEK293 Gal4-DAX1 luciferase reporter; 0.99% of 340,000 active; inhibition, % at 6.75 µM;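 active = inhibition above the mean over all tested compounds plus 3 SD, cut at about 4.2% in these data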;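 also: inhibition shows as a rise in luminescence from relieved DAX1 repression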
Target sequence (P51843 207-470 limits assumed): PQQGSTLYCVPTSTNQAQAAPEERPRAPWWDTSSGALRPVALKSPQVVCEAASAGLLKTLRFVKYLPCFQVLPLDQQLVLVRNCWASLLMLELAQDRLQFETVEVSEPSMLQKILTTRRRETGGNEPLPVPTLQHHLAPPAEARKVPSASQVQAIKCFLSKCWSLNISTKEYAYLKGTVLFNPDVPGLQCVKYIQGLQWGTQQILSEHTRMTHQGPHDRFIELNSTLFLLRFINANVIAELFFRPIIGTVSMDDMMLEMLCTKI
hgDAF-12 ag: H. glycines DAF-12 receptor agonists, primary screen, cell-based, luminescence, HEK293, GAL4 fusion, UAS-luciferase. Nuclear hormone receptor DAF-12 (Heterodera glycines), GAL4 fusion. HEK293 GAL4-hgDAF12 UAS-luciferase reporter, agonist luminescence; normalized to butyrate control. activation, % at 6.8 µM. 1.8% of 370,000 active;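 active = activation above a cutoff set at the mean of all screened compounds plus 3 SD, cut at about 10% in these data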
GAA30 FXN cntr: GAA30 FXN promoter activators, confirmation, counter-screen for GAA850 frataxin promoter activator project, cell-based, luminescence, HEK293, lucGAA30, triplicate | shares compounds with GAA850 FXN act | HEK293 lucGAA30 FXN promoter luciferase, 24 h; DMSO = 0%, 5 µM ipriflavone = 100% | activation, % at 6 µM | 66% of 1,900 active | AID 588350, 2011;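 active = mean activation above the mean of solvent-only control wells plus 3 SD, cut at about 22% in these data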;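 also: counterscreen of GAA850 promoter hits where activity marks nonselective or luminescence artifacts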
FXN GAA850 conf: FXN GAA850 promoter activators in reporter cells, confirmation, cell-based, luminescence, HEK293 lucGAA850, triplicate. shares compounds with GAA850 FXN act. HEK293 lucGAA850 FXN promoter luciferase reporter, 24 h; 100% = activation by SAHA. activation, % at 6 µM. 86% of 1,900 active. AID 588351, 2011;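 active = mean activation above a set limit taken from the primary screen, cut at about 8% in these data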
Hits are given with their value; . = inactive; / = not tested or not shown. A selection: hits, their analogues and other compounds. The true share with any hit is near 4.5%.

SMILES	hcDAF-12 act	ssDAF-12 act	GAA850 FXN act	DAX1 inh-1	DAX1 inh-2	hgDAF-12 ag	GAA30 FXN cntr	FXN GAA850 conf
CC(NC(=O)c1cc(S(=O)(=O)N(C)C)ccc1N1CCCC1)C1CC2CCC1C2 (stereo unspecified)	.	.	11	.	.	.	31	13
CN(C)N=Nc1nc2c(c(=O)n(C)c(=O)n2C)n1CC1CO1 (stereo unspecified)	.	.	.	.	/	.	/	/
COc1ccc(N=C2Sc3ccccc3[C@@H]3C[C@H]4[C@H](CON4C)CN23)c(OC)c1	.	.	/	.	/	.	/	/
C[C@H]1[C@@H](N(C)Cc2ccccc2)CC[C@@]23CCCN2C(=O)CCC[C@@H]13	.	.	/	/	/	.	/	/
Cc1cc(C)c(C(CC(=O)c2cccs2)C(C#N)C#N)c(C)c1 (stereo unspecified)	.	.	9.0	.	.	.	100	61
O=C(/C=C/C=C/c1ccccc1)c1ccco1	.	.	9.5	.	.	.	106.2	43.6
C/C(=N\NC(=O)c1ccccc1)c1ccc(N2CCCCC2)cc1	.	.	8.0	.	.	.	98.3	33.7
O=C(Nc1nnc(SCc2ccc(F)cc2)s1)C1CC(=O)N(Cc2ccccc2)C1 (stereo unspecified)	.	.	11	.	.	.	25	12
N#C/C(=C\c1cccs1)C(=O)Nc1ccccn1	.	.	8.9	.	6.9	.	106	34
O=S1(=O)N=C(Nc2ccc(N3CCOCC3)c(Cl)c2)c2ccccc21	.	.	8.4	.	.	.	103.2	33.7
Cc1ccc(Cc2nc(-c3cccnc3)no2)cc1	.	.	.	.	.	.	/	/
CN(C)c1ccc(C(=O)Nc2cccc(S(=O)(=O)NC3=NCCCCC3)c2)cc1	.	.	.	.	.	.	/	/
COc1ccc(-c2cn3cccc(C)c3n2)cc1Br	.	.	8.4	.	.	.	119.6	37.5
O=c1cc(CSc2nnc(COc3cccc4ccccc34)o2)c2ccccc2[nH]1	.	.	.	.	.	.	/	/
CCOC(=O)[C@H]1[C@H]2COc3ccc(Br)cc3[C@@H]2N2C(=O)c3c(C)cc(C)cc3NC(=O)[C@@]12C	.	.	14.4	.	.	.	28.3	18.6
Cc1cc(C(=O)N(C)C2CCCCC2)no1	.	.	.	.	.	.	/	/
COc1ccc2[nH]cc(C(=O)CCl)c2c1	.	.	.	.	.	.	/	/
Oc1ccc(/C=N/Nc2ccnc3cc(Cl)ccc23)c(O)c1	.	.	12	.	.	.	60	19
N#CCCCc1cn(-c2ccc(-c3noc4c3C(=O)N(CC(=O)N3CCOCC3)CC4)cc2)nn1	.	.	/	.	/	.	/	/
N#CCCN1CCN(S(=O)(=O)c2ccc3c(c2)CCC3)CC1	.	.	.	.	.	.	/	/
C#CCOc1ccc(C2C(C#N)=C(N)Oc3cc(O)ccc32)cc1 (stereo unspecified)	.	.	.	.	.	.	/	/
COc1ccc(/C=C/S(=O)(=O)NCc2ccccc2)cc1OC	.	.	7.8	.	.	.	.	8.2
C=C(C)C(=O)Oc1ccc(N=Nc2ccc(C)cc2)ccc1=O	.	.	11	.	/	.	59	40
O=C(O)c1cccc([N+](=O)[O-])c1C(=O)Nc1nc2ccccc2s1	.	.	.	.	.	.	/	/
O=C(NCc1ccco1)c1ccc(-c2ccc(Cl)cc2)o1	.	.	.	.	.	.	/	/
SMILES	hcDAF-12 act	ssDAF-12 act	GAA850 FXN act	DAX1 inh-1	DAX1 inh-2	hgDAF-12 ag	GAA30 FXN cntr	FXN GAA850 conf
CCOC(=O)[C@@H]1[C@H]2COc3ccc(Br)cc3[C@@H]2N2C(=O)N(c3cccc(Cl)c3)C(=O)[C@@]12C	.	.	9.9	.	.	.	.	.
CC(C)C[C@H]1COc2cccc(F)c2S(=O)(=O)N1Cc1cn(Cc2ccco2)nn1	.	.	/	.	/	.	/	/
O=C(CCc1nnc(Cc2cccc(C(F)(F)F)c2)o1)NC1CC1	.	.	.	.	.	.	/	/
CCN1C(=O)[C@H]2[C@@H](c3ccc(C)cc3)N3C(=O)N(c4cccc(Br)c4)C(=O)[C@@]3(CC(C)C)[C@H]2C1=O	.	.	16	.	.	.	22	11
O=[N+]([O-])c1c(Nc2ccccc2O)cc(Cl)c2nonc12	.	.	11	.	.	.	.	.
C[C@@]12C(=O)N(CCc3c[nH]c4ccccc34)CC(=O)N1[C@H]1c3ccccc3OC[C@@H]1[C@@H]2c1ccccc1	.	.	7.7	.	.	.	.	8.5
Clc1cccc(C2Nc3cccc4cccc(c34)N2)c1	.	.	.	.	.	.	/	/
CS(=O)(=O)N(CC(=O)N1CCCCCC1)c1ccc(Cl)cc1	.	.	.	.	.	.	/	/
Cc1cc(OC(=O)c2ccc(S(=O)(=O)N3CCOCC3)cc2)c([N+](=O)[O-])c(=O)[nH]1	.	.	.	.	.	.	/	/
CCNC(=O)c1ccc(CSc2nc3ccccc3s2)cc1	.	.	.	.	.	.	/	/
C=CCN1C(=O)[C@H](CC(=O)N2CCN(C(=O)C3CC3)CC2)[C@@]2(C(=O)OCC)CCCC=C12	.	.	/	.	/	.	/	/
O=C(NC1=NN(c2ccccc2)CC1)Nc1ccccc1F	.	.	8.5	.	.	.	46	18
Cc1occc1-c1nc(-c2ccncc2)no1	.	.	.	.	.	.	/	/
N#C/C(=C\c1ccccc1)C(=O)Nc1ccccn1	.	.	.	.	.	.	/	/
N#Cc1sc2nc(N3CCCCC3)c3c(c2c1N)CCCC3	.	.	7.6	.	.	.	.	17
